Assay outcomes as filed in PubChem.
Sampled rows, rich in hits. Any-hit rate of the full collection: about 2.4%.
D2 ag-1 = activates the human D2 dopamine receptor; P14416; DiscoveRx PathHunter D2 beta-arrestin, luminescence, 90 min; 100% = 57 uM dopamine signal; activation, % (no concentration beside the values); actives 0.084% (n = 360,000); in the data active = activation above about 40%
Target sequence (P14416 whole entry, looked up): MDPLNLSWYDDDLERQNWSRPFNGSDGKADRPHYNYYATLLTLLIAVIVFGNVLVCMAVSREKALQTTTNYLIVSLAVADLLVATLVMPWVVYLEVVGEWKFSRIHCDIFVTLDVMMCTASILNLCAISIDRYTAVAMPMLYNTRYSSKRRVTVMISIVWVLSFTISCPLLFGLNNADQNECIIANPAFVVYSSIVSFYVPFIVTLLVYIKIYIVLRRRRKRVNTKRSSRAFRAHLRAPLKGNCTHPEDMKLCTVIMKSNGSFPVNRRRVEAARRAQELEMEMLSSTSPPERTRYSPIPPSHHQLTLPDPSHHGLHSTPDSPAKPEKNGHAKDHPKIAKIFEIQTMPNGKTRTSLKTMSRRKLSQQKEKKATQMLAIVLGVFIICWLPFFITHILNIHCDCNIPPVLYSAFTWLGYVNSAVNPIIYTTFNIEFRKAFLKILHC
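DiscoveRx PathHunter D2 beta-arrestin cells (2,100/well) attached overnight, then compound-stimulated 90 min at 37 C in HBSS/10 mM HEPES/0.1% Tween-20 buffer; beta-galactosidase complementation read by luminescence after 1 h at ambient temperature. Dopamine 57 uM final (EC100) as control.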
D2 ag-2 = agonists of human D2 dopamine receptor; P14416; HEK293 T-REx D2 cells, calcium flux agonist mode; activation, % at 2 µM; actives 0.53% (n = 340,000);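 active = activation over 3 SD above normal in the single-dose calcium agonist read, cut at about 30% in these data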
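Agonism scored from kinetic calcium signal (1 read/sec, 180 s) following compound pin transfer, after a 10 s baseline. Cells: HEK293 Trex line expressing inducible D2 receptor coupled to calcium, dye-loaded after overnight culture at 30 C.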
D2 PAM-1 = potentiates the human D2 dopamine receptor allosterically | actives 0.23% (n = 360,000) | P14416 | AID 624464 | potentiation, % (test concentration not listed) | DiscoveRx D2 beta-arrestin cells, luminescence, 90 min; 100% = 57 uM dopamine signal; in the data active = potentiation above about 50%
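PathHunter beta-arrestin assay in DiscoveRx D2 cells. Compounds were added with an EC20 of dopamine (50 nM final) for 90 min at 37 deg C. Luminescence was read 1 h after detection reagent, with 57 uM dopamine as the EC100 control.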
D2 antagonist = D2 dopamine receptor (human) antagonism. P14416. HEK293 TREx D2 cells, calcium flux, dopamine EC80. actives 2% (n = 340,000). inhibition, % at 10 µM; in the data active = inhibition above about 30%; inactive = below that, where a call was filed
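Cells plated overnight at 30 C with tetracycline; no-wash calcium dye, 30–90 min RT; 10 s baseline; compound pinned; 180 s read; EC80 dopamine added; another 180 s read.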
D2 PAM-2 = D2 dopamine receptor (human) potentiation. P14416. HEK293 T-REx D2, calcium flux, EC20 dopamine potentiation. potentiation, % at 10 µM. actives 0.34% (n = 340,000). AID 485347;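 active = potentiation over 3 SD above the plate norm, cut at about 30% in these data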
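Tetracycline-induced HEK293 T-REx cells force-coupled to calcium signalling expressed D2; compounds were pin-added after a 10 s baseline, read kinetically 180 s, then an EC20 dopamine challenge followed with a further 180 s calcium read.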
Hits are given with their value; - = inactive; . = no result shown; ! = not active in a repeat.

SMILES	D2 ag-1	D2 ag-2	D2 PAM-1	D2 antagonist	D2 PAM-2
CC(C)c1nnc(NC(=O)CC23CC4CC(CC(C4)C2)C3)s1	-	-	-	36.1	-
COc1ccc(-n2c(=O)c3c(c4cc(OC)ccc4n3C)n(Cc3cccc(OC)c3)c2=O)cc1	.	-	.	.	-
O=C(N/N=C/c1cccc(Oc2ccccc2)c1)c1cc[n+]([O-])cc1	-	-	-	-	-
CCN(CC)S(=O)(=O)c1ccc(-n2cnc3cc(C)c(C)cc32)nc1	-	-	-	-	38
CSc1ccc(CNC(=O)Cn2nc(N3CCN(c4ccccc4)CC3)ccc2=O)cc1	.	-	.	.	-
CC(=O)Nc1ccc(OCC(O)CN2CCN(c3cc(Cl)ccc3C)CC2)cc1 (stereo not given)	-	-	-	93	-
O=C(NCCc1nc2ccccc2[nH]1)c1cc([N+](=O)[O-])cc([N+](=O)[O-])c1	-	-	59	-	-
Cc1cccc(CCNC(=O)C2CCCN(c3ncnc4c3nc3n4CCCCC3)C2)c1 (stereo not given)	-	-	-	-	-
CCOc1ccccc1NC(=O)CSc1nncc2ccccc12	-	-	-	-	35
COc1ccc(-n2nc(C(=O)N(C)C)nc2-c2ccccc2)cc1	-	-	-	31.2	-
CC(C)Oc1ccc(CNC(=O)c2cccc(NC(=O)N3CCSc4ncccc43)c2)cc1	.	-	.	.	-
CN1CCN(c2nc(Nc3ccccc3)nc(N)c2[N+](=O)[O-])CC1	-	-	-	83	-
CCOC(=O)N1CCN(Cc2nc3cc(NC(=O)c4ccc(F)cc4)ccc3n2C(C)C)CC1	.	.	.	.	-
CC(C)(CN1CCN(Cc2ccccc2)CC1)NS(=O)(=O)c1ccccc1	-	-	-	41	-
CC1(c2ccc(OC(F)F)cc2)NC(=O)N(CC(=O)Nc2ccc(F)cc2)C1=O (stereo not given)	-	-	-	-	-
O=C(OCc1ccccc1)C1CCN(S(=O)(=O)c2cccs2)CC1	-	.	-	.	.
CN(C)CCCOc1cccc(Cl)c1	-	-	-	-	-
CCOc1ccc(OCCOCCn2c(-c3ccc(Cl)cc3)nc3ccccc3c2=O)cc1	.	-	.	.	-
OCCC1CN(Cc2cccn2-c2ncccn2)CCN1Cc1ccccc1 (stereo not given)	-	-	-	31	-
CCn1nc(C)c2c(-c3ccccc3)cc(=O)n(C(C)C(=O)NCc3cccc(OC)c3)c21 (stereo not given)	.	-	.	.	-
CCCCOc1ccccc1Cn1c(=O)oc2ccc(C)cc21	-	-	-	31.4	-
CCOC(=O)c1csc(NC(=O)C(C)(C)C)n1	-	-	-	40.7	-
COC(=O)c1cccc(Nc2c(-c3ccc(SC)cc3)nc3nc[nH]n23)c1	.	-	.	.	.
CCN(CC)c1ccc(/C=N/NC(=O)CNC(=O)c2ccc3c(c2)OCCO3)cc1	-	-	-	33	-
Cc1c(CC(=O)N[C@@H](C)C(=O)O)c(=O)oc2cc3c(cc12)CCC(C)(C)O3	-	-	-	36.3	-
SMILES	D2 ag-1	D2 ag-2	D2 PAM-1	D2 antagonist	D2 PAM-2
CC(C)CN1CCN(Cc2c[nH]c3ccccc23)CC1CCO (stereo not given)	-	-	-	-	-
COC(=O)c1sc(N2C(=O)c3oc4ccc(C)cc4c(=O)c3C2c2ccc(OC)cc2)nc1C (stereo not given)	.	-	.	.	.
O=C1C(Nc2cccc(O)c2)=C(N2CCCCC2)C(=O)c2ccccc21	-	-	64.9	-	-
Cn1c(=O)c(/C=C/c2ccc(F)cc2)nc2ccccc21	-	-	-	-	-
COc1cc(C2C(C#N)=C(N)Oc3n[nH]c(-c4cccnc4)c32)ccc1OCC(N)=O (stereo not given)	-	-	-	30.2	-
COc1ccc(OC)c(CN2CCN(CCc3ccccc3)C(CCO)C2)c1 (stereo not given)	-	-	-	45	-
CNC(=S)N(CCc1c(C)[nH]c2ccc(F)cc12)Cc1cccnc1	-	-	-	-	31.4
Cn1c(-c2nonc2NC(=O)c2ccc(C(C)(C)C)cc2)nc2ccccc21	.	-	.	44.2	-
Cc1ccc(NC(=O)CCn2c(=O)[nH]c3ccsc3c2=O)cc1	-	-	-	-	-
O=C(NCc1ccc2c(c1)CCO2)Nc1cccc(C(F)(F)F)c1	-	-	-	40	-
Cc1ccccc1NC(=O)Cc1nnc(NC(=O)Nc2ccccc2F)s1	-	-	-	-	-
COc1ccc(CCNC(=O)c2cc3sc(Cl)cc3n2C)cc1OC	-	-	-	63.0	-
Cc1ccc(N2CC(C(=O)N3CCC(C(=O)Nc4ccc(Br)cc4)CC3)CC2=O)cc1 (stereo not given)	-	-	-	-	-
Fc1ccc(CN2CCCCCC2)c(F)c1	-	-	-	-	-
Cc1cc(C(=O)N2CCN(C/C=C/c3ccccc3)CC2)no1	-	-	-	-	-
COc1cc2c(cc1OC)-c1cc(Nc3ccc4c(c3)OCCO4)nc(=O)n1CC2	-	-	-	-	57
Cc1nc2ccccn2c(=O)c1CCN1CCC(C(=O)c2ccc(F)cc2)CC1	-	-	-	95	-
O=c1c2cc(NC(=S)NCCN3CCCCCC3)ccc2nc2n1CCCCC2	-	-	-	-	-
O=C(Nc1ccccc1O)c1cc2cc(Br)ccc2oc1=O	-	-	-	-	-
CC1CCN(C(=O)c2cccc(NC(=O)c3nsc4ccccc34)c2)CC1	.	.	.	.	-
CCOc1ccc(-c2cn3c(n2)sc2cc(C(=O)NCCc4ccc(OC)cc4OC)ccc23)cc1	.	-	.	.	-
O=C(Nc1nnc(S(=O)(=O)N2CCCCCC2)s1)c1ccccc1Cl	-	-	-	.	-
CCOC(=O)c1nnn(-c2nonc2N)c1CN1CCCCCC1	-	-	-	-	-
Cc1ccc(SCC(=O)OCC(=O)N(C)CC(=O)Nc2ccccc2Cl)cc1C	-	-	-	33.3	-
CC(C)c1ccc(NC(=O)Cn2c(=O)oc3cc(S(=O)(=O)N4CCCC4)ccc32)cc1	.	-	.	.	-
SMILES	D2 ag-1	D2 ag-2	D2 PAM-1	D2 antagonist	D2 PAM-2
COc1ccc(OC)c(NC(=O)CSc2nncc3ccccc23)c1	-	-	-	-	-
CCS(=O)(=O)N1CCc2cc(C(=O)NCc3ccccc3OC)ccc21	.	-	.	.	-
COc1ccc(OC)c(-c2cc(C(=O)NCc3cccs3)no2)c1	-	-	-	-	-
COC1=CC(=Cc2c(N)n3nc(CC(=O)N4CCCCC4)sc3nc2=O)C=C(OC)C1=O	-	70	-	-	-
O=C(NCc1ccccc1Cl)c1cnc(N2CCCCC2)c2ccccc12	.	-	.	.	-
CCOc1ccccc1N1CCN(CC(O)COCc2cccs2)CC1 (stereo not given)	-	-	-	68	-
O=C(Cc1cccs1)NC1CC(=O)N(c2ccccc2)C1 (stereo not given)	.	.	.	.	-
